Screens deposited in PubChem BioAssay by several laboratories.
Shown are actives, neighbours in structure and some others; about 3.7% of the full set was active somewhere.
Anthrax LF inh2: blocks Bacillus anthracis lethal factor protease | P15917 | multiplex microsphere protease cleavage assay, LF | inhibition, % at 10 µM | 360,000 compounds, 0.12% hits; further: plate controls were buffer without enzyme for full effect and enzyme alone for no effect
MazF activator: increases E. coli MazEF RNase cleavage of RNA | FAM/BHQ RNA-DNA oligo cleavage fluorescence, 5 h | P0AE70 | AID 504720 | 350,000 compounds, 0.32% hits | activation, % at 20 µM; in the data active means activation above about 50%
Target sequence (P0AE70 whole entry, looked up): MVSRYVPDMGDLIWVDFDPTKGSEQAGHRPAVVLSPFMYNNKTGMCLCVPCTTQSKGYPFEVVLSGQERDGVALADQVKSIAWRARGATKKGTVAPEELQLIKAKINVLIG
Autofluor counter: compound fluorescence in toxin protease inhibitor counterscreen; compound autofluorescence counterscreen, microsphere flow cytometry; active compounds read high; fluorescence intensity (test concentration not listed); 360,000 compounds, 3.1% hits; AID 624483; in the data active means fluorescence intensity above about 16000; inconclusive means no clear call, values can overlap the other calls
BoNT A protease: inhibitors of Botulinum neurotoxin A light chain protease; 360,000 compounds, 0.17% hits; inhibition, % at 10 µM; multiplex microsphere protease substrate cleavage, flow cytometry; further: plate controls were buffer without enzyme for full effect and enzyme alone for no effect
BoNT-F LC inh: inhibitors of Botulinum neurotoxin F light chain protease | inhibition, % at 10 µM | 360,000 compounds, 0.22% hits | Multiplex microsphere protease cleavage assay, flow cytometry | AID 588497; in the data active means inhibition above about 35%, passing the limit was not always enough; inconclusive means no clear call, values can overlap the other calls; further: plate controls were buffer without enzyme for full effect and enzyme alone for no effect
Numbers without * were called inactive; ? = inconclusive; nt = no result shown. Unless noted, no stated cut-off is given here; in the data, active means inhibition above about 30%; inconclusive means no clear call, values can overlap the other calls; inactive means below that.

SMILES	Anthrax LF inh2	MazF activator	Autofluor counter	BoNT A protease	BoNT-F LC inh
CC(=O)c1c(C)[nH]c(C(=O)Nc2cccnc2)c1C	-9	-5	19908*	?	-2
O=C(Cn1nnc(-c2cccc(C(F)(F)F)c2)n1)N1CCOCC1	-4	-2	22585*	1	1
COCCC1CCCCN1C(=O)c1cc(COc2ccc(-n3cncn3)cc2)on1 (stereo not drawn)	-44	-4	35235*	-170	-303
COc1ccc(C(=O)NCc2cccnc2)cc1S(=O)(=O)N1CCOCC1	1	-3	21445*	?	-5
O=C(CSc1nnc(-c2ccncc2)n1CC1CCCO1)Nc1cccc(O)c1 (stereo not drawn)	-4	-7	22751*	1	3
CN(C)C(=O)c1cc2c(c(-c3cccc(C4=CCCCC4)c3)n1)[C@@H](CCO)N(S(=O)C(C)(C)C)C2 (stereo partly drawn)	-2	nt	4493	0	-4
N#Cc1ccc(S(=O)(=O)NC2CCN(Cc3ccccc3)CC2)cc1	19	9	4899	?	?
O=S1(=O)CCN(C2CCCCCCC2)CC1	-1	9	3412	0	-1
C/C(CCc1ccc2c(c1)OCO2)=N\N=C1\NC(=O)CC(C(=O)Nc2ccc(Cl)cc2)S1 (stereo not drawn)	-2	-6	21037*	-3	-4
CCOc1cc(NC(=S)Nc2ccc(Cl)cc2)c(OCC)cc1NC(C)=O	-7	11	4562	0	-2
COCCOC(=O)C1=C(C)N=C2SCCC(=O)N2C1c1cccs1 (stereo not drawn)	-2	5	3268	0	0
CC(=O)Nc1c(O)nc(SCC(=O)Nc2sc3c(c2C#N)CCCCCC3)[nH]c1=O	-4	-8	19485*	3	2
Oc1ccc(C(=S)N2CCCCC2)cc1	-6	0	3097	0	7
CC1(C(=O)NS(=O)(=O)c2cccs2)CCN1C(=O)CC1CCCC1 (stereo not drawn)	-8	nt	2814	0	3
C[C@H](O)CNC(=O)c1[nH]cnc1C(=O)N[C@@H](C)c1ccccc1	-2	5	3446	0	-6
O=C(CN1CCCC1)Nc1cccc(Cl)c1Cl	-10	3	3964	5	?
CC(C)C[C@H](NC(=O)/C=C/[C@H]1O[C@@H](n2ccc(=O)[nH]c2=O)[C@H](O)[C@@H]1O)C(=O)O	9	nt	4255	-1	1
c1ccc(CSC2=NCCS2)cc1	3	11	4853	1	10
CCN(Cc1ccncc1)S(=O)(=O)c1ccc(C(C)=O)cc1	0	7	22742*	1	2
COc1nc(C)ccc1-c1noc(-c2ccco2)n1	-6	9	20448*	0	0
CCC(CC)C(=O)N(C)c1c(C)nc2c(OCc3cc(Cl)cc(Cl)c3)cccn12	-9	nt	3680	-1	-5
C(=NN=C1c2ccccc2-c2ccccc21)c1ccc2c(c1)OCO2	-8	-2	3052	-1	-8
Cc1ccc(CNC(=O)C2CC(=O)OC23CCCC3)c(C)c1 (stereo not drawn)	-3	-2	16440*	0	2
CCCOc1ccc(Cn2cnc3ccccc32)cc1	0	-4	16239*	1	-2
Cc1cccc(-c2nnn3c2nc(NCCc2ccc(S(N)(=O)=O)cc2)c2ccccc23)c1	4	5	7386	1	-1
SMILES	Anthrax LF inh2	MazF activator	Autofluor counter	BoNT A protease	BoNT-F LC inh
COc1cccc(C2NC(=O)NC(O)(C(F)(F)F)C2C(=O)c2cccnc2)c1OC (stereo not drawn)	1	-5	22761*	1	0
Cc1onc(-c2ccccc2Cl)c1C(=O)N1CCN(c2cccc(Cl)c2)CC1	2	3	5142	0	-9
COC(=O)C1=C(C)N(C)C(=O)NC1c1cc(Cl)c(O)c(OC)c1 (stereo not drawn)	-4	0	5831	0	0
CCCNS(=O)(=O)c1cccc(C(=O)NC2CCCc3ccccc32)c1 (stereo not drawn)	-1	-2	22288*	1	3
CC(=O)c1cc(C(=O)Nc2ccc(C(=O)O)cc2)oc1C	0	4	8509	0	4
COc1cc(C)ccc1S(=O)(=O)NC(=O)C1(C)CCN1C(=O)COc1ccc(Cl)cc1 (stereo not drawn)	-4	nt	2683	0	-2
CCCn1c(SCC(=O)Nc2ccccc2N2CCOCC2)nc2c1c(=O)n(C)c(=O)n2C	0	10	2836	0	?
CCCCNC(=O)c1nc(C2CCN(S(=O)(=O)c3c(F)cccc3F)CC2)oc1-c1cccc(C(F)(F)F)c1	3	nt	6086	0	-1
Cc1ccc(S(=O)(=O)N2[C@@H](c3ccccc3F)C(C(=O)O)=CC[C@H]2c2ccc3c(c2)OCO3)cc1	-10	-1	3592	0	-7
Cc1cccc(NC(=O)c2ccccc2-c2ccccc2)c1	-9	9	3287	1	4
CCCCNC(=O)CCCCCn1c(=O)[nH]c2cc(OC)c(OC)cc2c1=O	-11	1	19264*	?	-1
CCn1c(COc2cccc(OC)c2)nnc1SCC(=O)Nc1ccccc1C(=O)OC	1	-1	19252*	?	6
CCN(CC)CCCNS(=O)(=O)c1ccc(OC)cc1	-1	-2	17061*	?	-4
COc1ccc(S(=O)(=O)N(C(C)=O)c2ccc3oc(=O)sc3c2)cc1	1	-3	20711*	-1	1
Cc1c(N=Cc2cc3c(cc2[N+](=O)[O-])OCO3)cccc1[N+](=O)[O-]	-9	-3	6251	-1	-7
C[C@@H]1CN([C@H](C)CO)C(=O)CCCn2cc(nn2)CO[C@H]1CN(C)C(=O)Nc1ccc(-c2cccs2)cc1	-9	2	4107	0	-5
COc1cccc(CNc2ccc(N3CCC(C)CC3)cc2)c1OC	-4	0	19533*	3	-5
Cc1ccc(S(=O)(=O)Cc2ccc(C(=O)NCCCN3CCN(C)CC3)o2)cc1	-2	4	23094*	?	-4
CCOc1cc2[nH]c(=S)n(CCCC(=O)N3CCC4(CC3)OCCO4)c(=O)c2cc1OCC	1	9	22729*	-1	0
COc1ccc(Nc2nc(N)nc(CSc3nncn3C)n2)cc1	-4	-6	16635*	-1	2
COc1cccc(C2C(C(C)=O)=C(C)Nc3ncnn32)c1 (stereo not drawn)	-6	8	3951	-1	18
O=[N+]([O-])c1cccc(/C=N/n2c(COc3ccccc3)n[nH]c2=S)c1	-8	-4	16172*	0	3
O=C(NCCc1ccccc1)C1CC(=O)N(c2ccc3c(c2)OCCO3)C1 (stereo not drawn)	nt	3	nt	nt	nt
CCSc1nnc(NC(=O)C2(C)Cc3ccccc3C(=O)O2)s1 (stereo not drawn)	-12	-7	17590*	5	6
CCCn1c(-c2ccc(OC)cc2)nc2nc3ccccc3nc21	6	2	22319*	3	2
Cc1ccc(C(C(=O)NC2CCCCC2)N2CCCC2)cc1 (stereo not drawn)	-2	16	3664	0	36*
